Columns and labels:
Experiment in all cases: PBM binding z-score (relative to random genomic background probes); higher = stronger binding; sequences stand for … in GC…GCGATTGACAGCGTAGAATGAAGG
[1] = system: RARb homodimer (NR concentration 270 nM)
Method in brief: (§1)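 Probes were double-stranded and carried 34-nt variable regions with direct-repeat seeds, single-nucleotide variants, half-site ablations and random human genomic background sequences, printed on custom Agilent 4×180K protein-binding microarrays. Arrays were incubated 1 h with ligand-free nuclear receptor dimers in PBS pH 7.4, 2% milk, 0.02% Triton X-100, 1 mM DTT, 0.2 mg/mL BSA and 0.4 mg/ml salmon testes DNA. Antibodies against each partner (one per run) detected binding, and scanned fluorescence was regression-normalized. Binding z-scores use the random background probes as reference.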

[2] = system: RARg:RXRa (NR concentration 270 nM, RXRa partner concentration 90 nM)
Method in brief: as §1

[3] = system: RARg homodimer (NR concentration 270 nM)
Method in brief: as §1

[4] = system: RXRa DBDmut IVT, anti-RXR (DBD mutation: RXRa K156A/R161A, NR concentration 90 nM)
Method in brief: as §1

[5] = system: RXRa homodimer (NR concentration 180 nM)
Method in brief: as §1

[6] = system: THRa:RXRa (NR concentration 90 nM, RXRa partner concentration 90 nM)
Method in brief: as §1

[7] = system: THRa homodimer (NR concentration 90 nM)
Method in brief: as §1

[8] = system: VDR homodimer (NR concentration 270 nM)
Method in brief: as §1

Row | Sequence | PBM binding z-score [1] | PBM binding z-score [2] | PBM binding z-score [3] | PBM binding z-score [4] | PBM binding z-score [5] | PBM binding z-score [6] | PBM binding z-score [7] | PBM binding z-score [8]
1 | CGAGCTAGGTCATTGACAGGACAGTGAATAGTAA | 2.77 | 4.67 | 4.49 | 2.43 | 2.37 | 2.7 | 0.527 | 1.23
2 | CGTCCAAGGTCATAGGAGGTCAGTGTAGACAGAT | 5.63 | 6.73 | 7.24 | 3.82 | 6.53 | 5.46 | 3.59 | 4.71
3 | ATCGAAAGGTCGTGAGGCGAGTATACAGAAAGGC | 2.55 | 4.39 | 3.91 | 1.28 | 5.34 | 2.49 | -0.00887 | 0.582
4 | TCATATAGGTACACAGGTGAAAGTCCGTAAGTTA | 1.25 | 0.77 | 0.513 | 2.06 | 1.27 | 0.937 | 0.627 | 1.07
5 | CCTCGGAGGACAACAGGAGGTCAGATCTGCCAGA | 3.64 | 3.34 | 3.12 | 0.415 | 1.59 | 2.81 | 1.03 | 1.28
6 | GCTAGCAGGCCATTTGGGTGACTCAATGACGGGC | -0.273 | -0.23 | 0.0183 | -0.541 | -0.076 | 0.189 | -0.653 | -0.481
7 | TGTCAAAGTTCAAAGGTAACGTTAGTATCCACAC | 4.11 | 6.39 | 6.13 | 4.32 | 7.81 | 3.18 | -0.0671 | 3.97
